Data taken from PubChem BioAssay AID1851 (National Center for Advancing Translational Sciences (NCATS), 2009).
Among all 16,000 compounds or so, about 4,000 (25%) were called active. Inconclusive results (about 26%) are left out. Calls follow the shape of the dose curve; as a rule, active = well fitted curve in the direction sought with a large enough effect; inconclusive = small, poorly fitted or top-dose-only effect, or effect the other way; inactive = no such curve, though single readings can be large or run the other way. Not all results are given here.

Biological target: Cytochrome P450 2C9 (Homo sapiens) (UniProt P11712)
Sequence (P11712 whole entry, looked up): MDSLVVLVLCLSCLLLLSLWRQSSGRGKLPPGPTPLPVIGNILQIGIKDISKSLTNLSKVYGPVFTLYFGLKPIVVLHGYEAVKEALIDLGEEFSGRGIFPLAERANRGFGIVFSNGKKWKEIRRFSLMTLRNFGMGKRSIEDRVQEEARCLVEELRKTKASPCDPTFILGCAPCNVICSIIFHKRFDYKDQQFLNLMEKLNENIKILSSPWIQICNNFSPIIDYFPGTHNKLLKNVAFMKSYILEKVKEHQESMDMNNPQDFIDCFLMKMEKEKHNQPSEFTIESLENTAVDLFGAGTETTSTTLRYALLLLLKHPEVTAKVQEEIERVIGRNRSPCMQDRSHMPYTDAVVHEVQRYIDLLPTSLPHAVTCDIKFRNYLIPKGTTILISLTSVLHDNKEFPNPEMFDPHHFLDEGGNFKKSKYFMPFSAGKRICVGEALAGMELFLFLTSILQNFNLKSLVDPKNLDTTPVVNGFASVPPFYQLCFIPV
Test: Cytochrome panel assay with activity outcomes
Conditions: recombinant CYP, pro-luciferin dealkylation, luminescence, p450-cyp2c9; series mostly up to 57.1 µM
% is scaled to controls: 0 for no effect and ±100 for the full control effect.

AC50, inactive:
O=C(c1cc(C(F)(F)F)cc(C(F)(F)F)c1)N1CCC2(CC1)CN(Cc1ccccc1)C2, CCCCCCCCCCCCCCC/C=C\[C@H](O)[C@@H](NC(=O)CCCCCCCCCCCCC)OC (tested in a mixture with another compound), O=c1cnc2cnc(OCc3ccccc3)nc2n1Cc1ccc(F)cc1, Clc1cccc(Cl)c1CSc1nnc(/C=C/c2ccccc2)o1, CN1C(=O)CC[C@@H]1c1cccnc1, CCN1CCC[C@H]1CNC(=O)c1cc(S(N)(=O)=O)ccc1OC, CCOc1cc(/C=N/O)cc(Cl)c1OC, COc1ccccc1CNC(=O)CSc1nc2nc(C)cc(C)n2n1, Cc1c(NC(C)C)c(=O)n(-c2ccccc2)n1C, Cc1cccn2c(=O)c3cc(C(=O)N4COCC4(C)C)n(C)c3nc12, Cn1c(=O)c(-c2cccc(C#N)c2)nc2cnc(Oc3ccccc3)nc21, O=C1c2ccccc2C(=O)N1CCSC(=S)N1CCOCC1, C[C@H](Oc1ccccc1)C(=O)N[C@@H]1C(=O)N2[C@@H]1SC(C)(C)[C@@H]2C(=O)O, CCNc1ncc2nc(-c3ccc(Cl)cc3)c(=O)n(C[C@H]3CCCO3)c2n1, CCCCCCCCCCCCCCCC(=O)NC(C)C, Cn1c(CCNC(=O)c2ccccc2Cl)n[nH]c1=S, COc1ncc2nc(-c3cc(F)cc(F)c3)c(=O)n(CCC#N)c2n1, CCOC(=O)c1c(-c2cccc(C)c2)csc1NC(=O)c1c(-c2ccccc2)noc1C, COc1ccc(NC(=S)N2CCN(C/C=C/c3ccccc3)CC2)cc1OC, O=[N+]([O-])c1ccc(CSc2ncnc3c2ncn3[C@@H]2O[C@@H](CO)[C@@H](O)[C@H]2O)cc1, CC(=O)NNC(=O)C(O)(c1ccccc1)c1ccccc1, CC(C)CN1CC[C@@]2(CCCN(C(=O)c3cnccn3)C2)C1, CC(C)CN1CCCC2(CCN(S(=O)(=O)c3ccccc3)CC2)C1, O=C(Nc1cccc(F)c1)N1CC[C@@]2(CCCN(C(=O)c3cnccn3)C2)C1, COc1cccc(Nc2ncc3nc(-c4cc(F)cc(F)c4)c(=O)n(CCC#N)c3n2)c1, Cn1c(=O)c2[nH]c(C3CCCC3)nc2n(C)c1=O, Cc1noc(C)c1C(=O)N1CCC[C@@]2(CCN(Cc3nccs3)C2)C1, Clc1ccc2oc(-c3cccnc3)nc2c1, CC(C)(C)NC(=O)Cn1cnc([N+](=O)[O-])n1, CCOC(=O)N1CCN(C(=O)c2cnc3n(c2=O)CCS3)CC1, NC(N)=NC(N)=Nc1cccc(Cl)c1, CN(C)/C=C/C(=O)c1ccc(Cl)cc1, Cc1oncc1C(=O)Nc1ccc(C(F)(F)F)cc1, O=S(=O)(c1ccccc1)N1CCC2(CCCN(c3cccc(-c4ccccc4)c3)C2)CC1, Cc1ccc(NC(=O)c2cc(Cl)nc3ccccc23)cc1, COc1ccc(-n2c(C)nn(C)c2=O)cc1, Cc1cc(N2CCN(c3nc4ccccc4s3)CC2)n2ncnc2n1, Cc1cc(C(C)(C)C)cc(C)c1CC1=NCCN1, CCC(CC)C(=O)c1c[nH]c(C(=O)NCCCN2CCOCC2)c1, CCO/C([O-])=N/c1c[n+](N2CCOCC2)no1, C#CCN(C)Cc1ccccc1, O=C1C2C3C=CC(C3)C2C(=O)N1/N=C/c1cn(Cc2ccccc2)c2ccccc12 (configuration not stated), Cc1nc2sccn2c(=O)c1Cl

AC50, active:
CCCC[C@@H]1C[C@H]1C(NC(=O)c1ccccc1)c1ccccc1C(F)(F)F (some centres not stated) 1.26 µM, CCC(C)NC(=O)C1CCCN(C(=O)NC2CCCCC2)C1 (configuration not stated) 20 µM, COc1ccc(/C=N/NC(=O)c2ccn[nH]2)cc1COc1ccc(Cl)cc1 12.6 µM, Nc1ccc(N(c2ccccc2)c2ccc(N)cc2)cc1 7.08 µM, CCc1ccc(N/C(SCc2ccccc2C)=C(/C#N)C(=O)NCc2ccco2)cc1 3.16 µM, Cc1cccc(NS(=O)(=O)c2c(C)n[nH]c2C)c1 17.8 µM, CCOC(=O)c1[nH]c(COC(=O)CCOc2ccccc2OC)c(C(=O)OCC)c1C 4.47 µM, CCCCC#Cc1ccccc1CC(=O)Nc1ccccc1 2.51 µM, Cc1ccc(S(=O)(=O)NNc2ccccc2)cc1 8.91 µM, Clc1ccc(-c2nnc(-c3ccccc3)c(N3CCSCC3)n2)cc1 14.1 µM, C/C(=C\C(=O)c1ccc(Cl)cc1)NCc1ccc2c(c1)OCO2 7.94 µM, CS(=O)(=O)c1nc(-c2ccccc2)cc(-c2ccccc2)c1C#N 0.282 µM, Cc1ccc(C)c(S(=O)(=O)N2CCC(c3nc4c(nnn4Cc4ccc(F)cc4)c(=O)[nH]3)CC2)c1 1.58 µM, COC(=O)[C@@]1(Cc2ccc(F)cc2)[C@H]2c3cc(C(=O)N4CCCC4)n(CCCNc4ncc(C(F)(F)F)cc4Cl)c3C[C@H]2CN1C(=O)c1ccccc1 3.16 µM, O=c1c(-c2ccccc2)nc2cncnc2n1-c1ccccc1 15.8 µM, C[C@@H](C(=O)O)[C@H]1C[C@]1(C)[C@H](NC(=O)OCc1ccccc1)c1ccccc1 15.8 µM, CCOC(=O)N1CCN(S(=O)(=O)c2ccc(C(=O)Nc3ccc(F)cc3F)cc2)CC1 15.8 µM, Oc1ccccc1C1Nc2cccc3cccc(c23)N1 8.91 µM, N#Cc1c(-c2ccccc2)ccnc1Oc1ccccc1 7.08 µM, COC(=O)c1cccc(NC(=O)CCCOc2ccccc2)c1 3.16 µM, COc1cccc(-c2cncnc2NCCc2cnc[nH]2)c1 0.251 µM, Cc1ccc2nc(N3CCN(S(=O)(=O)c4ccc5c(c4)OCCO5)CC3)c(C#N)cc2c1 2.82 µM, O=c1c(-c2cccs2)nc2cnc(Oc3cccc(Cl)c3)nc2n1C[C@H]1CCCO1 3.16 µM, Clc1cccc(Nc2nnc(-c3ccccc3)c3ccccc23)c1 3.98 µM, C=CCn1c(COc2ccccc2)nnc1SCC(=O)N/N=C/c1ccc(C)cc1 11.2 µM, COc1ccc(OC)c(NC(=O)CC(Cc2ccccc2OC)C(=O)O)c1 (configuration not stated) 2.24 µM, CC(C)(O)C#Cc1ccc(C(=O)NCc2cccs2)s1 25.1 µM, CCC(C(=O)Nc1cccc(C(F)(F)F)c1)c1ccccc1 (configuration not stated) 2.82 µM, O=c1c2ccccc2ncn1CCCSc1ccccc1 14.1 µM, CCOC(=O)c1sc(NC(=O)CSc2nc(C)cc(C)c2C#N)c(C#N)c1C 1 µM, COc1cc(N)c(Cl)cc1C(=O)CCC1CCN(CCNS(C)(=O)=O)CC1 0.251 µM, O=S(=O)(c1ccccc1)c1cnc(-c2cccnc2)nc1-c1ccc(Cl)cc1Cl 10 µM, CCOc1ccc(-n2ccnc2SCC(=O)Nc2nnc(CC)s2)cc1 12.6 µM

activity, negative = inhibition, inactive:
CC(=O)OC[C@@H]1O[C@H](C/C=N\O[C@@H](C)c2cn([C@H]3COC[C@H]3O)nn2)C=C[C@@H]1OC(C)=O 17.7% [at 11.4 µM], C/C=C\C1=C(CO)C(=O)C2O[C@]2(CC=C(C)C)C1=O (some centres not stated) 9.54% [at 11.4 µM], C[N+](C)(N)Cc1csc(-c2ccc(Cl)cc2)n1 2.29% [at 11.4 µM], NC(N)=NC(N)=Nc1ccccc1 (tested in a mixture with another compound) -12.4% [at 11.4 µM], OCCCN=C1CCCCC1 -11% [at 11.4 µM], COc1cccc(-c2nc(Nc3ccncc3)c3ccccc3n2)c1 -24.2% [at 2.29 µM], COc1ccccc1-c1cc(NCc2cccs2)ncn1 17.3% [at 2.29 µM], N[C@@H](CSCc1ccccc1)C(=O)O 11.8% [at 11.4 µM], CC(=O)O[C@]1(C)N=NC2(CCCCC2)O1 16.8% [at 11.4 µM], CS(=O)(=O)Nc1cccc(-c2nc(NCCN3CCOCC3)c3ccccc3n2)c1 3.9% [at 2.29 µM], O=CN1CCN(C[C@H](O)CN2CCCCC2)CC1 -3.16% [at 11.4 µM], Cc1noc(C)c1-c1ccc2ncnc(N3CCOCC3)c2c1 7.24% [at 2.29 µM], C[C@@H]1CCCC(CC(=O)O)(CC(=O)O)C1 9.77% [at 11.4 µM], O=C(CC1(O)CCCCC1)OC1CCCC1 -26.4% [at 11.4 µM], NS(=O)(=O)c1cc(C(=O)O)cc(N2CCCC2)c1Oc1ccccc1 2.98% [at 25.6 µM], Nc1nc(N)nc(CC(=O)O)n1 -0.0515% [at 11.4 µM], O=C(Nc1cccc2cccnc12)[C@@H]1[C@@H](C(=O)O)[C@H]2CC[C@@H]1O2 7.28% [at 11.4 µM], O=C(O)c1cccnc1Nc1cccc(C(F)(F)F)c1 -12.1% [at 25.6 µM], Cc1cc(CC(=O)O)n(C)c1C(=O)c1ccc(Cl)cc1 -17.2% [at 25.6 µM], CO/N=C\[C@@H](OC)[C@H](C)/C=C\CC(=O)OC -2.61% [at 11.4 µM], CC(=O)NCCNc1ncnc2ccc(-c3ccccc3C(F)(F)F)cc12 5.92% [at 2.29 µM]
